According to the supplement of paper PMC12645437, “Orthogonal IMiD-Degron Pairs Induce Selective Protein Degradation in Cells” (ACS Chemical Biology, 2025):
The full ranking holds about 8,300 sequences; the median of “log2 fold change of degron read counts, EGFP-low vs EGFP+ sorted cells (limma voom), compound-induced degradation” is about -1.1, and the highest 2% start at about 3.2. This is one part of a sample in which the highest values are shown more often than they occur.

T1: CRBN, Q96SW2
T1 chain: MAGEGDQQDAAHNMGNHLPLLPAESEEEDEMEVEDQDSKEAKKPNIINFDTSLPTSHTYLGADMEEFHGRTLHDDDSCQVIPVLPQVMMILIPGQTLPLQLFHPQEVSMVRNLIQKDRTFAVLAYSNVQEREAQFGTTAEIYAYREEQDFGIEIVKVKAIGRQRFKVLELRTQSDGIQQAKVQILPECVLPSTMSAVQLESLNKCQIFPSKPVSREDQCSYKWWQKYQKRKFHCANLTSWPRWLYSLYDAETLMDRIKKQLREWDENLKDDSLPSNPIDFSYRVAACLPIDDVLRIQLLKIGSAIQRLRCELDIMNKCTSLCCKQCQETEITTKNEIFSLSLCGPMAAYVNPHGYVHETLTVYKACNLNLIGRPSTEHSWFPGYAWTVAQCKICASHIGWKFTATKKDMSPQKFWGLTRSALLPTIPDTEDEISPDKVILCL

B1: 46F_47F_49P_50I_52G_53R_54M_55F_67L_, Q9UKT9 (peptide)
chain: FFCPICGRMFTQKGNLLRHIKL
B2: 46F_47H_49N_50I_52G_53A_54Q_55F_67L_, Q9UKT9 (peptide)
chain: FHCNICGAQFTQKGNLLRHIKL
B3: 46F_47Y_49E_50I_52G_53R_54C_55F_67L_, Q9UKT9 (peptide)
chain: FYCEICGRCFTQKGNLLRHIKL
B4: 46F_47K_49E_50Q_52G_53A_54V_55F_67L_, Q9UKT9 (peptide)
chain: FKCEQCGAVFTQKGNLLRHIKL
B5: 46F_47K_49N_50Q_52G_53A_54V_55F_67L_, Q9UKT9 (peptide)
chain: FKCNQCGAVFTQKGNLLRHIKL
B6: 46L_47C_49N_50Q_52G_53F_54A_55C_67L_, Q9UKT9 (peptide)
chain: LCCNQCGFACTQKGNLLRHIKL
B7: 46F_47I_49N_50Q_52G_53R_54G_55F_67L_, Q9UKT9 (peptide)
chain: FICNQCGRGFTQKGNLLRHIKL
B8: 46F_47V_49N_50Q_52G_53R_54L_55F_67L_, Q9UKT9 (peptide)
chain: FVCNQCGRLFTQKGNLLRHIKL
B9: 46F_47Y_49D_50V_52G_53A_54A_55F_67L_, Q9UKT9 (peptide)
chain: FYCDVCGAAFTQKGNLLRHIKL
B10: 46F_47L_49P_50V_52G_53A_54A_55F_67L_, Q9UKT9 (peptide)
chain: FLCPVCGAAFTQKGNLLRHIKL
B11: 46F_47R_49P_50V_52G_53A_54A_55F_67L_, Q9UKT9 (peptide)
chain: FRCPVCGAAFTQKGNLLRHIKL
B12: 46F_47A_49P_50V_52G_53A_54A_55F_67L_, Q9UKT9 (peptide)
chain: FACPVCGAAFTQKGNLLRHIKL
B13: 46F_47V_49D_50V_52G_53A_54A_55F_67L_, Q9UKT9 (peptide)
chain: FVCDVCGAAFTQKGNLLRHIKL
B14: 46F_47W_49D_50V_52G_53A_54A_55F_67L_, Q9UKT9 (peptide)
chain: FWCDVCGAAFTQKGNLLRHIKL
B15: 46F_47V_49N_50Q_52G_53A_54R_55F_67L_, Q9UKT9 (peptide)
chain: FVCNQCGARFTQKGNLLRHIKL
B16: 46F_47R_49N_50Q_52G_53H_54E_55F_67L_, Q9UKT9 (peptide)
chain: FRCNQCGHEFTQKGNLLRHIKL
B17: 46F_47D_49P_50I_52G_53H_54I_55F_67L_, Q9UKT9 (peptide)
chain: FDCPICGHIFTQKGNLLRHIKL
B18: 46L_47A_49P_50I_52G_53F_54W_55C_67L_, Q9UKT9 (peptide)
chain: LACPICGFWCTQKGNLLRHIKL

Molecular target: T1, CRBN, Q96SW2
Assay: log2 fold change of degron read counts, EGFP-low vs EGFP+ sorted cells (limma voom), compound-induced degradation; higher = more compound-induced degradation of the degron-EGFP fusion; degrons are variants of IKZF1/3 zinc finger 2; compound dose not given here
Conditions: Jurkat, 18 h
Description: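 Pooled library of 8380 IKZF3 ZF2 degron mutants (positions 146-167 varied within the IKZF3 130-189 degron; only the varied core is printed, flanks not printed) fused to EGFP with IRES-mCherry, lentivirally expressed in Jurkat cells. mCherry+ cells were treated with one IMiD compound for 18 h (dose not stated) and FACS-sorted into EGFP-low and EGFP+ populations. Degron sequences were counted by NGS, and log2FC (EGFP-low vs EGFP+) was estimated by limma voom over 3 biological replicates.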

[1] = compound: compound 19 (5-tert-butyl-thalidomide)
[2] = compound: compound 22 (5-morpholino-thalidomide)
[3] = compound: compound 33 (diphenyl IMiD analogue)
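Note: pooled lentiviral library of zinc finger degron-EGFP fusions in mCherry-positive Jurkat cells, FACS-sorted after compound exposure, with degron abundance counted by next-generation sequencing.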

Sequence | log2 fold change of degron read counts [1] | log2 fold change of degron read counts [2] | log2 fold change of degron read counts [3] | log2 fold change of degron read counts (compound: thalidomide)
B1 | 0.209 | -0.113 | 0.441 | -0.935
B2 | 0.655 | 1.29 | 1.05 | -0.181
B3 | 0.939 | 0.533 | 1.13 | -0.963
B4 | -3.73 | -2.96 | -3.73 | -3.19
B5 | -2.58 | -2.71 | -3.07 | -2.52
B6 | -1.66 | -2.13 | -1.86 | -1.41
B7 | -3.02 | -3.8 | -3.62 | -2.96
B8 | -1.99 | -2.78 | -1.99 | -1.68
B9 | 2.59 | 2.94 | 1.59 | -1.42
B10 | 0.86 | 0.132 | 1.81 | 1.42
B11 | 2.21 | 2.41 | 2.44 | 2.31
B12 | 3.6 | 2.87 | 1.74 | 1.56
B13 | -0.53 | 1.92 | 0.755 | 1.42
B14 | 2.61 | 3.37 | 1.17 | -0.68
B15 | -2.15 | -2.17 | -1.37 | -0.598
B16 | -3.26 | -3.83 | -3.1 | -2.88
B17 | -2.28 | -2.43 | -1.8 | -1.37
B18 | 2.95 | 2.34 | 2.58 | 2.45
